Most compounds without a hit are left out; they make up all but 2.4% or so of the library.
PLCg1 inh: inhibitors of human phospholipase C gamma1. actives 0.84% (n = 370,000). AID 720700. inhibition, % at 12.2 µM. purified PLC-gamma1, fluorogenic substrate, fluorescence
PLCb3 inh: inhibitors of human phospholipase C beta3; Purified PLC-beta3, fluorogenic substrate, fluorescence; actives 0.18% (n = 370,000); AID 720704; inhibition, % at 12.2 µM; in the data active = inhibition above about 11%
LEDGF integ inh: blocks HIV-1 LEDGF/p75-dependent DNA integration; TR-FRET IN-LEDGF/p75 DNA integration, Eu/Cy5; inhibition, % at 3.7 µM; actives 0.64% (n = 370,000); AID 743269;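 active = inhibition above the screen-wide mean plus 3 SD, cut at about 13% in these data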;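 note: signal is the Cy5 over europium emission ratio at 671 and 618 nm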
MBD2 DNA inh: MBD2-methylated oligo binding inhibition. actives 0.31% (n = 370,000). inhibition, % at 4.4 µM. TR-FRET, MBD2 binding to methylated oligonucleotide; in the data active = inhibition above about 13%
Target sequence (Q9UBB5 whole entry, looked up): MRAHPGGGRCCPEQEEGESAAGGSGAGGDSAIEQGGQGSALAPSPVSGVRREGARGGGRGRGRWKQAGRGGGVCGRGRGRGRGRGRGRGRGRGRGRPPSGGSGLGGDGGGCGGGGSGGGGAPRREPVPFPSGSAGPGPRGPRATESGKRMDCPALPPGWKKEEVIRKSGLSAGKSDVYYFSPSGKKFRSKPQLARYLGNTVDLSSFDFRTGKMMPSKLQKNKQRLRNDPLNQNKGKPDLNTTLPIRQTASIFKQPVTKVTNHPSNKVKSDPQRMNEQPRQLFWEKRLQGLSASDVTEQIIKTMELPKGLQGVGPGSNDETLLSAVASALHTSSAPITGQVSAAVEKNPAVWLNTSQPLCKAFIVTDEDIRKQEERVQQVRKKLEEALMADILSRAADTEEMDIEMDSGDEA
UHRF1 MBD2 ctr: human UHRF1 methylated DNA binding inhibitors | AID 687016 | actives 0.75% (n = 370,000) | UHRF1 binding to methylated oligo, TR-FRET | Q96T88 | inhibition, % at 4.4 µM; in the data active = inhibition above about 21%;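 note: UHRF1 SRA domain binding a hemimethylated CpG hairpin DNA probe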
PLCgamma1 ctr: PLC-gamma1 inhibition, counter-screen for PLC-beta3 hits | inhibition, % at 12.3 µM | actives 3.1% (n = 3,300) | purified PLC-gamma1, fluorogenic substrate, fluorescence | shares compounds with PLCg1 inh
PLCb3 confirm: confirmation of human PLC-beta3 inhibitors. shares compounds with PLCg1 inh. purified PLC-beta3, fluorogenic substrate fluorescence. actives 1% (n = 3,300). AID 743261. inhibition, % at 12.3 µM; in the data active = inhibition above about 11%
Of the large screens only hits and unclear results are named; the others gave an inactive call (follow-up assays come after a bar, where shown). Cut-off read from the data, not from the text of the source, unless noted: active = inhibition above about 9.5%; inactive = the rest.

CCN(CC)C(=O)c1cc2c(=O)oc3ccccc3c2s1	PLCg1 inh 11 | PLCgamma1 ctr inactive | PLCb3 confirm inactive
CC(Nc1ccc(Br)cn1)c1cc(Cl)ccc1O (stereo not drawn)	PLCg1 inh 9.7 | PLCgamma1 ctr inactive | PLCb3 confirm inactive
CCOC(CNC(=O)Cn1nc(C)c2ccccc21)OCC	PLCg1 inh 9.9 | PLCgamma1 ctr inactive | PLCb3 confirm inactive
O=C(CSc1nc2ccccc2n1CCc1ccccc1)N1CCOCC1	none
CCC(C)N(C(=O)Cn1nc(Cc2ccncc2)c2ccccc2c1=O)C(C)CC (stereo not drawn)	none
CC(C)(C)C(=O)OCc1cn(-c2ccc(Cl)cc2)nn1	none
Cn1c(=O)[nH]c(=O)c2c1nc(SCCN1CCOCC1)n2CCCc1ccccc1	PLCb3 inh 12 | PLCgamma1 ctr inactive | PLCb3 confirm inactive
O=[N+]([O-])c1cccc(C(=Nc2cccc(Cl)c2)NO)c1	none
O=C(c1c(F)cccc1F)N1CCN(c2ccccc2F)CC1	PLCb3 inh 16 | PLCgamma1 ctr inactive | PLCb3 confirm inactive
COc1ccc(NC(=O)CN(C)C2CCCCC2)c([N+](=O)[O-])c1	PLCg1 inh 12 | PLCgamma1 ctr inactive | PLCb3 confirm inactive
CCc1ccc(Nc2nnc(SCC(=O)Nc3cccc(S(=O)(=O)NC4=NCCCCC4)c3)s2)cc1	PLCg1 inh 9.7 | PLCgamma1 ctr inactive | PLCb3 confirm inactive
NCCN1CCN(S(=O)(=O)c2ccc3c(c2)CCN3C(=O)C2CCC2)CC1	none
Cc1ccc(N(CC(=O)NC2CCC(C)CC2)S(=O)(=O)c2cccnc2)cc1 (stereo not drawn)	PLCb3 inh 12 | PLCgamma1 ctr inactive | PLCb3 confirm inactive
O=S(=O)(CC1NCc2cc(F)ccc21)NCc1ccccc1 (stereo not drawn)	none
C#CCNC(=O)C[C@H]1C[C@@]2(C(=O)OC)C(=C[C@H](C(C)C)O[C@@H]2C2CC2)N(CCCCCCCC)C1=O	none
O=C(COc1ccc(F)cc1)c1ccc2c(c1)CCCC2	PLCg1 inh 9.5 | PLCgamma1 ctr inactive | PLCb3 confirm inactive
CC(C)OC(=O)C1=CNCC(C)(C)c2c1[nH]c1cc(F)ccc21	none
O=C(c1ccccc1NS(=O)(=O)c1ccc(Br)s1)N1CCCC1	PLCb3 inh 11 | PLCgamma1 ctr inactive | PLCb3 confirm inactive
CC1(CC(=O)N/N=C/c2cc([N+](=O)[O-])c(O)cc2O)OCCO1	PLCg1 inh 9.6 | PLCgamma1 ctr 13 | PLCb3 confirm inactive
Cn1c(SCC(=O)N2CCOCC2)nnc1-c1ccccc1	PLCb3 inh 12 | PLCgamma1 ctr inactive | PLCb3 confirm inactive
COc1ccc2c(c1)[C@@]1(NCCc3c1[nH]c1ccc(OC)cc31)C(=O)N2	none
Cc1ccc(CNc2ccc(N3CCOCC3)cc2)s1	none
O=C(c1cnsn1)N1CCN(c2ccccc2)CC1	PLCb3 inh 11 | PLCgamma1 ctr inactive | PLCb3 confirm inactive
CCOc1ccccc1NC(=O)COn1nnc2ccccc21	PLCg1 inh 11 | PLCgamma1 ctr inactive | PLCb3 confirm inactive
CCOc1ccc(C(=O)Nc2ccc3[nH]ncc3c2)cc1	PLCg1 inh 12 | PLCgamma1 ctr inactive | PLCb3 confirm inactive
CCOC(=O)C1CCN(C(=O)C(Cc2ccc3c(c2)OCO3)NC(C)=O)CC1 (stereo not drawn)	none
CN(CC(=O)N1CCN(Cc2ccccc2)CC1)S(=O)(=O)c1cccc2nsnc12	PLCg1 inh 11 | PLCgamma1 ctr inactive | PLCb3 confirm inactive
COc1cccc(C(=O)NNC(=O)CCC(=O)O)c1	PLCg1 inh 9.9 | PLCgamma1 ctr inactive | PLCb3 confirm inactive
COc1ccc(N2CCN(CCCNC(=O)Cc3ccc(C(F)(F)F)cc3)CC2)cc1	none
Cc1cc2oc(C(=O)Nc3nonc3C)c(C)c2cc1Cl	PLCg1 inh 13 | PLCgamma1 ctr inactive | PLCb3 confirm inactive
O=C(NCc1ccc(F)c(F)c1)C1CCCN(c2nc3ccccc3o2)C1 (stereo not drawn)	none
CCCCCCCCN1CCS(=O)(=O)N(Cc2ccccc2)C(C(=O)OC)C1 (stereo not drawn)	none
O=C(CC1SC(=Nc2ccccc2)N(CCc2c[nH]c3ccccc23)C1=O)Nc1ccccc1F (stereo not drawn)	PLCb3 inh 13.4 | PLCgamma1 ctr inactive | PLCb3 confirm inactive
O=C(Cn1nnc(-c2ccccc2F)n1)Nc1ccc(Cl)c(Cl)c1	none
CC(CCN1CCC(C(O)(c2ccccc2)c2ccccc2)CC1)Oc1cccc(Cl)c1 (stereo not drawn)	none
O=C(c1ccc([N+](=O)[O-])cc1Cl)N1CCN(c2ccccn2)CC1	none
CC(C)CCNC(=O)C(c1ccc(O)cc1)N(C(=O)C1COc2ccccc2O1)c1cccc(O)c1 (stereo not drawn)	none
CCCCOc1cccc(C(=O)Nc2ccc(NC(=O)c3cccs3)cc2)c1	PLCg1 inh 9.6 | PLCgamma1 ctr inactive | PLCb3 confirm inactive
CC(C)Cn1c(SCC(=O)N2CCCc3ccccc32)nc2ccccc2c1=O	PLCg1 inh 11 | PLCgamma1 ctr inactive | PLCb3 confirm inactive
CN1C(=O)C(=C2CCCCCC2)SC1=S	none
O=C(NC1CCCCC1)C(c1ccncc1)N(Cc1ccc2c(c1)OCO2)C(=O)c1cnsn1 (stereo not drawn)	PLCb3 inh 11, UHRF1 MBD2 ctr 21 | PLCgamma1 ctr inactive | PLCb3 confirm inactive
CC1(C)CC(N2CCCC2)=CC(=[N+]2CCCC2)C1	none
COc1ccc(F)cc1-c1cc(C(C)=O)c2n(c1=O)CCC2	none
CC[C@H]1C=C[C@@H](C(=O)NS(=O)(=O)c2ccc(C)cc2)N(C(C)=O)C1	PLCg1 inh 41 | PLCgamma1 ctr 38 | PLCb3 confirm inactive
Cc1nn(C)c(Oc2ccccc2)c1CCNC(=O)C(C)(C)C	PLCg1 inh 11.1 | PLCgamma1 ctr inactive | PLCb3 confirm inactive
COc1ccc(S[C@]2(C(=O)N3CCCC3)CC(=O)N(C(=O)c3ccccc3)[C@@H]2c2ccc(OC)cc2)cc1	none
C=CCNC(=S)NNC(=O)CCC(O)CCCCC (stereo not drawn)	PLCb3 inh 12 | PLCgamma1 ctr inactive | PLCb3 confirm inactive
